Bioassay records from PubChem.
The list is not random: actives were taken first. Their share in the collection is about 2.8%.
ATXN2 expr inh – Primary qHTS for Inhibitors of ATXN expression | Potency, µM (highest dose often 57 µM), for inactives: at the top dose activity change, negative = inhibition, hits mostly inhibitors | actives 0.72% (n = 360,000) | HEK-293 ATXN2-luciferase reporter, luminescence, 24 h; also: % is scaled to controls: 0 for no effect and ±100 for the full control effect; nearly all actives have a fitted effect of over 55% in size
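qHTS (up to 57 uM final) was run with 24 h compound exposure of reporter cells at 37 °C. Each well was multiplexed: SteadyGlo luminescence measured ATXN2-luciferase expression after a fluorogenic Gly-Phe-AFC viability readout (25 uM final).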
HepG2 tox-1 – qHTS for Inhibitors of TGF-b: Cytotox Counterscreen. AID 588856, 2011. actives 0.76% (n = 410,000). HepG2 CAGA-GFP viability, ATP luminescence, 18 h. Potency, µM (top dose mostly 46.1 µM), inactives show at the highest dose activity change, negative = cytotoxicity, usual class: cytotoxic
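CellTiter-Glo luminescence gave cytotoxicity after 18 hours at 37 degrees C. The cells were HepG2 CAGA-GFP in 1% FBS DMEM, stimulated with 500 pg/mL TGF-beta after compound addition. %Activity was normalised to no-cell wells (complete cell-killing) and DMSO (no toxicity), and curves were fitted and classified.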
HTT ATP protect – qHTS Multiplex Assay to Identify Dual Action Probes in a Cell Model of Huntington: Cytoprotection (ATP) | PC12 HTT-Q103 induced, cytoprotection, ATP luminescence, 40 h | Potency, µM (top dose mostly 56.4 µM), for inactives: cytoprotection (ATP increase), usual class: activators | actives 0.14% (n = 230,000); also: % of control where 0% means no effect; nearly all actives have a fitted effect of over 45% in size
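Stable PC12 Q103-GFP cells in serum-supplemented, phenol red-free DMEM; induction by tebufenozide at 100 nM final; compound dose series; cell viability quantified luminescently from ATP.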
TGFb inhibitor – qHTS for Inhibitors of TGF-b. AID 588855, 2011. actives 1.2% (n = 410,000). HepG2 CAGA-GFP TGF-b/SMAD3 reporter, GFP fluorescence, 18 h; TGF-beta stimulated, 500 pg/mL final. Potency, µM (top dose mostly 46.1 µM), inactives show at the top dose activity, negative = inhibition, usual class: inhibitors; also: % is scaled to controls: 0 for no effect and ±100 for the full control effect; nearly all actives have a fitted effect of over 65% in size
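Read-out: total well GFP (ex488/em500-530) summed from mean per-cell fluorescence. Cells: HEPG2 CAGA-GFP, 1% FBS DMEM, 18 h at 37 degrees C with 500 pg/mL final TGF-beta. Unstimulated wells served as the full-inhibition control; stimulated DMSO wells = 0%.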
HttQ103 aggreg – qHTS Multiplex Assay to Identify Dual Action Probes in a Cell Model of Huntington: Aggregate Formation (GFP); PC12 HttQ103-GFP aggregates, Acumen cytometry, 40 h; Potency, µM (doses to about 46.1 µM), inactives show at the top dose activity change, negative = inhibition, usual class: inhibitors; actives 1.1% (n = 220,000); AID 1688, 2009; also: % is scaled to controls: 0 for no effect and ±100 for the full control effect; nearly all actives have a fitted effect of over 60% in size
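Steps: seed 1500 PC12 HTTQ103-GFP cells/well; add tebufenozide, 100 nM final; add compound titration; add ATPLite reagent; quantify GFP aggregates by laser scanning cytometry.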
S2 tox – Viability Counterscreen for Primary qHTS for Inhibitors of ATXN expression | S2 cells (HEK-293 line with an ATXN2-luciferase reporter) viability, CellTiter-Fluor protease fluorescence, 24 h | Potency, µM (doses to about 56.7 µM), most hits filed as cytotoxic | actives 0.49% (n = 400,000) | AID 651635, 2014; also: nearly all actives have a fitted effect of over 40% in size
TGFb CAGA inh – qHTS for Inhibitors of TGF-b: Confirmation of Cherry Picks; AID 720534, 2013; actives 63% (n = 1,600); HepG2 CAGA-GFP TGF-b reporter, GFP fluorescence, 18 h; cells stimulated with TGF-beta, 500 pg/mL; Potency, µM (doses to about 46.1 µM), for inactives: top-dose activity, negative = inhibition, most hits filed as inhibitors; shares compounds with TGFb inhibitor; also: % is scaled to controls: 0 for no effect and ±100 for the full control effect; nearly all actives have a fitted effect of over 65% in size
HepG2 tox-2 – qHTS for Inhibitors of TGF-b: Cytotox Counterscreen for Cherry Picks. actives 27% (n = 1,600). Potency, µM (top dose mostly 46.1 µM), inactives show at the highest dose activity, negative = cytotoxicity, most hits filed as inhibitors. shares compounds with TGFb inhibitor. HepG2 CAGA-GFP viability, ATP luminescence, 18 h; cells stimulated with TGF-beta, 500 pg/mL; also: % is scaled to controls: 0 for no effect and ±100 for the full control effect; nearly all actives have a fitted effect of over 70% in size
TGFb CCL64 inh – qHTS for Inhibitors of TGF-b: CCL64 Cells Orthogonal Assay for Cherry Picks. shares compounds with TGFb inhibitor. CCL64 CAGA-GFP reporter, TGF-b stimulated, GFP fluorescence, 18 h. Potency, µM (titrated, usually from 46.1 µM), without a hit: at the top dose activity, negative = inhibition, most hits filed as inhibitors. actives 41% (n = 1,600). AID 720536, 2013; also: nearly all actives have a fitted effect of over 65% in size
TGFb COP inh – qHTS for Inhibitors of TGF-b: Hit Validation in HepG2 Cells using COP promoter | shares compounds with TGFb inhibitor | Potency, µM (doses to about 46.1 µM), for inactives: at the highest dose activity, negative = inhibition, hits mostly inhibitors | actives 3% (n = 1,600) | HepG2 COP-GFP TGF-b reporter, GFP fluorescence, 18 h; cells stimulated by added recombinant TGF-beta; also: nearly all actives have a fitted effect of over 70% in size
Starred values were filed as active, the others as inactive; i = inactive; ? = inconclusive; . = no result given; [ ] = dose if it differs, or a comment. Calls follow the shape of the dose curve; as a rule, active = well fitted curve in the direction sought with a large enough effect; inconclusive = small, poorly fitted or top-dose-only effect, or another doubt; inactive = no such curve, though single readings can be large; an effect the other way counts as inactive or inconclusive. Potency is read from the fitted curve at half-maximal effect.

SMILES	ATXN2 expr inh	HepG2 tox-1	HTT ATP protect	TGFb inhibitor	HttQ103 aggreg	S2 tox	TGFb CAGA inh	HepG2 tox-2	TGFb CCL64 inh	TGFb COP inh
COc1ccc(-c2nc(-c3ccc4c(c3)OCO4)[nH]c2-c2ccc(OC)cc2)cc1	-20%	-41%	-35%[10 µM]	-4%	9%	?	23µM*	?	26µM*	63%
CCOC(=O)C1=C[C@@H](C(C)(C)C)N(S(=O)(=O)c2ccc(C)cc2)[C@H]1c1ccccc1	-11%	-25%	.	?	.	i	.	.	.	.
CCCCNc1c(-c2ccc(OC)c(SC3CCCCC3)c2)nc2cc(C)ccn12	?	-50%	.	20µM*	.	?	?	?	16µM*	35%
CCc1ccc(C2/C=C\CNC(c3ccccc3)C(=O)N2Cc2ccc(C)cc2)cc1 (stereo unspecified)	.	-42%	.	?	.	.	.	.	.	.
C[C@H](CO)N1C[C@H](C)[C@@H](CN(C)S(=O)(=O)c2ccc(Cl)cc2)Oc2ccc(NS(=O)(=O)c3ccccc3)cc2CC1=O	?	3%	.	4.5µM*	.	?	?	-11%	?	40%
COC(=O)C[C@H]1c2cc(F)ccc2S(=O)(=O)N1C1CC1	.	2%	.	-6%	.	.	.	.	.	.
c1ccc(Nc2ccccc2)cc1	5%	16%	-6%	3%	.	i	.	.	.	.
CCOc1cc(CNCc2ccncc2)cc(Br)c1OCc1ccccc1F	-30%	-39%	-56%	-14%	10µM*	?	.	.	.	.
O=C1C(Cl)=C(Nc2ccc3cn[nH]c3c2)C(=O)c2ccccc21	20µM*	1.1µM*	-98%[10 µM]	0.63µM*	4µM*	14µM*	1.6µM*	3.3µM*	4.6µM*	6.5µM*
O=C(Nc1ccc(F)cc1)Nc1ccc(N2CCCC2)c(S(=O)(=O)Nc2ccccc2Cl)c1	?	-4%	-31%[10 µM]	4µM*	?	?	4.1µM*	7.3µM*	5.8µM*	109%
